About 83,000 compounds went through this panel and 20% of them were active in at least one assay; those are over-represented in the sample as a whole.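 Step 1: grow cells in 96-well plates. Step 2: add test compound at a single concentration. Step 3: incubate 48 h. Step 4: record percent growth.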 Activity calls are given as the source filed them. The calls were made as follows: active = growth percent below 10; inactive = the rest.
Test system: HS 578T breast
Experiment: NCI-60 one-dose screen, 48 h (100 = growth as untreated, 0 = no growth, -100 = all killed)
Details: 10 µM unless noted

| SMILES | growth |
| --- | --- |
| COc1cccc(CC(C)=C(c2ccc(OCCN(C)C)cc2)c2ccc(OCCN(C)C)cc2)c1 | 42.4% (inactive) |
| N/C(=N\C(N)=N\c1nc2ccccc2s1)c1cccc(Br)c1 | 103% (inactive) |
| O=C(Nc1ccc(Cl)c(Cl)c1)NS(=O)(=O)c1cnccc1Oc1ccc(F)cc1 | 86% (inactive) |
| Cc1ccc(S(=O)(=O)NC(=O)n2cc(-c3ccncc3)c(-c3ccc(Cl)c(O)c3)n2)cc1 | 107% (inactive) |
| CCN(CC)CCC(CNc1ccnc2cc(Cl)ccc12)c1ccc(Cl)cc1 (configuration not stated) | -66.8% (active) |
| CCN(CC)CCOc1ccc(Cl)c(C)c1 | 103% (inactive) |
| OC(c1cc2cc(Br)ccc2c2cc(Br)ccc12)C1CCCCN1 (configuration not stated) | -53.1% (active) |
| CCN(CC)CCC(CNc1ccnc2cc(Cl)ccc12)c1ccccc1 (configuration not stated) | 46.8% (inactive) |
| CCCCCCCCCCCCNC(=O)[C@H]1CSC(c2cc3ccccc3s2)N1 (some centres not stated) | -41.4% (active) |
| CCCCCCN1CSC(=S)N(CCCCCC)C1 | 105% (inactive) |
| CC1(c2ccc(Cl)cc2)OC(=O)CC(=O)O1 | 105% (inactive) |
| O=C(NS(=O)(=O)c1ccc2ccccc2c1)n1cc(-c2ccncc2)c(-c2ccc(Cl)c(O)c2)n1 | 72.4% (inactive) |
| CN(C)CCOC(=O)Nc1ccccc1Cl | 115% (inactive) |
| Cc1c(C(=O)/C=C/c2csc3ccccc23)[n+](=O)c2ccccc2n1[O-] | 93.9% (inactive) |
| CN(C)CCCN(c1nc(C(Cl)(Cl)Cl)ns1)c1nc(C(Cl)(Cl)Cl)ns1 | 46% (inactive) |
| CC[N+](CC)=c1cc2oc3cc(N(C)C)ccc3nc-2cc1C | 89.1% (inactive) |
| CCN(CC)CCC(CNc1c2ccc(Cl)cc2nc2ccc(OC)cc12)c1ccccc1 (configuration not stated) | -27.6% (active) |
| CN1CCN(Cc2ccc(NC(=O)c3nc4ccc5[nH]ncc5c4c4c3CCC4)cc2C(F)(F)F)CC1 | 85.9% (inactive) |
| COc1ccc(N=Cc2c(O)ccc3c2oc2cc(Cl)c(O)c(Cl)c23)cc1 | 93.5% (inactive) |

| SMILES | growth |
| --- | --- |
| O=C(O)C1CCCCN1c1nc(Cl)nc(Cl)n1 (configuration not stated) | 103% (inactive) |
| C=CCn1c2ccccc2c2c3c(c4c5ccccc5n(CC=C)c4c21)C(=O)N(O)C3=O | 77.2% (inactive) |
| Nc1cccc(Cl)c1N | 98.9% (inactive) |
| O=C(NS(=O)(=O)c1ccccc1)n1cc(-c2ccncc2)c(-c2ccc(Cl)c(O)c2)n1 | 106% (inactive) |
| Cc1csc(NC(c2ccc(Br)cc2)c2c(C)nc3ccccn23)n1 (configuration not stated) | 84.6% (inactive) |
| COc1cc(-c2nn(C(=O)NS(=O)(=O)c3ccccc3)cc2-c2ccncc2)ccc1Cl | 79.4% (inactive) |
| N=c1ccc2nc3ccc(N)cc3sc-2c1 | 51.9% (inactive) |
| Cc1ccc(Cc2c(C=O)nc(N)[nH]c2=O)c2ccccc12 | 109% (inactive) |
| CCN(CC)CCCC(C)Nc1c2ccc(Cl)cc2nc2cc(OC)c(OC)cc12 (configuration not stated) | 44.2% (inactive) |
| CCCCCCCCCCCCNC(=O)[C@H]1CSC(c2ccsc2)N1 (some centres not stated) | -56.5% (active) |
| CC(C)(C)NCCC(O)c1cc2c(Cl)cc(Cl)cc2c2cc(C(F)(F)F)ccc12 (configuration not stated) | -56.9% (active) |
| COc1cc2c(cc1O)CCN1C[C@@H](CC(C)C)[C@@H](O)C[C@@H]21 | 114% (inactive) |
| Nc1ccc(C(=O)CSc2nc3ccccc3[nH]2)cc1 | 109% (inactive) |
| CCCC(=O)Oc1ccc(/C(=C(\C)c2ccccc2)c2ccc(OCCN(CC)CC)cc2)cc1 | 42.6% (inactive) |
| C/C=C(\C)C(C(=O)NC1CCCCC1)N(C(=O)C1CCc2cc(F)ccc2O1)c1ccc(Cl)cc1 (configuration not stated) | 94.7% (inactive) |
| Cn1ccc(=O)c(S(N)(=O)=O)c1 | 104% (inactive) |
| O=c1[nH]c(NCc2ccccc2)nc2nc(Nc3ccc(NC(=S)Nc4ccccc4)cc3)nc(-c3ccc(O)cc3O)c12 | 88.1% (inactive) |
| COc1ccc(-n2c(-c3ccccc3)c(-c3ccccc3)c3c(SCC(=O)N/N=C/c4ccc(Cl)cc4)ncnc32)cc1 | 93% (inactive) |
